# Several values for one entry are separate records, joined by “and”; a condition that tells them apart may be missing. Identical values can stand only once. Out of some 330,000 compounds screened, about 1,900 (0.58%) were called active.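 The calls were made as follows: active = inhibition of aptamer binding above 40%, roughly 3 SD of noise, on plates passing a quality check; inactive = the rest.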 The entries come from a sample that favours actives as a whole. Some compounds were tested as several samples or in several runs, with calls that do not always agree.
# Biological target: Beta-adrenergic receptor kinase 1 (Homo sapiens) (UniProt P25098)
# Sequence (P25098 whole entry, looked up): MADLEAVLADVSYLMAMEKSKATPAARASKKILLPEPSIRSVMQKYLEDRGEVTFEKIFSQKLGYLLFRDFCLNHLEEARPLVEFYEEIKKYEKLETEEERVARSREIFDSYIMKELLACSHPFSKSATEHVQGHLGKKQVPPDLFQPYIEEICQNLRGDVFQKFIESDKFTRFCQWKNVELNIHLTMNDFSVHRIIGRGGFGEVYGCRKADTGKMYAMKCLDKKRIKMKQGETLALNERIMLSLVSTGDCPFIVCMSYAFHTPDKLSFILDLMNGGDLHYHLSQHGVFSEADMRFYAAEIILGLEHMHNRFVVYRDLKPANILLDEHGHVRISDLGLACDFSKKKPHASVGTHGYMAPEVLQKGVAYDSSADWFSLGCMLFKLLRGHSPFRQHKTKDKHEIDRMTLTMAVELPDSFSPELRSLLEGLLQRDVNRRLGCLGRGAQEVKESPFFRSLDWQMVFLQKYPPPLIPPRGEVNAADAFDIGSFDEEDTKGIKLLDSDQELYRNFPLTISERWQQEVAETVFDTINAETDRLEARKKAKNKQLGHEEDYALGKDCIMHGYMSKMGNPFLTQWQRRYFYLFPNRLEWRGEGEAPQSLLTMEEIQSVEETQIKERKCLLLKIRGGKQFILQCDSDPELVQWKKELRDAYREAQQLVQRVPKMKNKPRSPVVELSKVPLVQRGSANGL
# Assay: compounds blocking aptamer binding on GRK2 – biochemical, human GRK2, bead flow cytometry, HTS, primary screen (AID 488847);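 also: median bead fluorescence of bound FAM aptamer so fluorescent compounds give negative values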
# Conditions: FAM-aptamer displacement from GRK2, at 10 µM, stronger effect = higher value
row,Structure (SMILES),inhibition of aptamer binding
1,COCCCNC(=O)CN1CCN(Cc2ccccc2Cl)C1=O,4% (inactive)
2,C=CC[C@@H](CC(=O)N[C@@H](CO)Cc1ccccc1)C(=O)N[C@H](COC(=O)[C@H](CC=C)CC(=O)OC(C)(C)C)Cc1ccccc1,3% (inactive)
3,Cc1ccc(-n2ncc3c2CC(C)(C)CC3NC(=O)Cc2c(C)noc2C)cc1 (stereo not given),3% (inactive)
4,CCC(=C/c1sc2ccc3ccccc3c2[n+]1C)/C=C1\Sc2ccc3ccccc3c2N1C,100% (active)
5,COc1cc(C(=O)OCC(=O)N(CC(C)C)C2CCS(=O)(=O)C2)ccc1OCC(C)C (stereo not given),100% (active)
6,O=C(CSCc1ccc([N+](=O)[O-])cc1)NCCSCc1ccccc1,0% (inactive)
7,CCC(=O)Nc1ccccc1C(=O)N1CCN(Cc2ccccc2)CC1,2% (inactive)
8,COc1ccccc1S(=O)(=O)c1c(C)cc(C)[nH]c1=O,1% (inactive)
9,COc1ccc(Cl)cc1NC(=O)CCS(=O)(=O)c1ccc(Br)cc1,89% (active)
10,CCCCn1nc(C(=O)OCC(=O)Nc2sccc2C(N)=O)c2ccccc2c1=O,84% (active)
11,CN(Cc1ccccc1)C(=O)c1cccc(C(=O)N(C)Cc2ccccc2)c1,49% (active)
12,Cc1ccc(NC(=O)COc2ccc(/C=C3/NC(=O)NC3=O)cc2)cc1,0% (inactive)
13,CCOc1ccccc1C(=O)NCc1ccco1,50% (active)
14,CC(c1nnc(SCC(=O)Nc2sccc2C#N)n1-c1ccc(Cl)cc1)N(C)C (stereo not given),0% (inactive)
15,O=C(Nc1ccc(-c2nnc(-c3ccccc3)o2)cc1)c1ccc(Br)o1,92% (active)
16,COc1ccc(CNC(=O)COc2ccccc2C(=O)c2cnn(-c3ccccc3)c2)cc1OC,1% (inactive)
17,Cc1nc(Nc2ccc(S(=O)(=O)N3CCCC3)cc2)c2nnn(Cc3ccccc3)c2n1,0% (inactive)
18,Cc1ccc(C)c(S(=O)(=O)N2CCN(c3ncnc4sccc34)CC2)c1,2% (inactive)
19,CCOc1cccc(OCCCOc2cccc3cccnc23)c1,1% (inactive)
20,C/C(=N\OCC(=O)O)c1ccc(Cl)cc1,58% (active)
21,O=C(NCc1ccccc1)[C@H]1C[C@@H]1[C@H](NP(=O)(c1ccccc1)c1ccccc1)c1ccccc1,0% (inactive)
22,Cc1cc2c(cc1S(=O)(=O)CCC(=O)NCc1ccccc1)OCC(=O)N2,2% (inactive)
23,CC(C)(C)Nc1nc(-c2ccccn2)nc2ccccc12,0% (inactive)

row,Structure (SMILES),inhibition of aptamer binding
1,COc1ccc(NC(=O)COc2ccc(C(=O)OCC(=O)N(C)C3CCS(=O)(=O)C3)cc2OC)cc1 (stereo not given),3% (inactive)
2,O=C(CCC(=O)N/N=C/c1ccc(Br)o1)N/N=C/c1ccc(Br)o1,13% (inactive)
3,CN(CCC#N)c1ncnc2scc(-c3ccccc3)c12,3% (inactive)
4,Cn1c(N2CCOCC2)c(C=O)c2ccccc21,0% (inactive)
5,Cc1ccc(Sc2cc(C(=O)c3ccccc3C(=O)O)ccc2[N+](=O)[O-])cc1,0% (inactive)
6,CC(C)(C)NC(=O)Cn1nnc(-c2ccccc2Cl)n1,2% (inactive)
7,CCSc1nc(O)c(C(c2cccc(OC)c2)c2c(O)nc(SCC)[nH]c2=O)c(=O)[nH]1,9% (inactive)
8,CN(CC(=O)N1CCN(c2ccccc2)CC1)S(=O)(=O)c1cccs1,0% (inactive)
9,Nc1cc(N2CCCCCC2)c2nonc2c1[N+](=O)[O-],0% (inactive)
10,COc1ccc(Nc2cc(Sc3ccc(OC)cc3)ncn2)cc1,46% (active)
11,CO/N=C(\C(=O)N[C@@H]1C(=O)N2C(C(=O)O)=C(COC(C)=O)CS[C@H]12)c1csc(N)n1 (stereo in doubt),0% (inactive) and 38% (inactive) and 1% (inactive)
12,CC1=CC(C)(C)NC(=S)N1NC(=O)c1ccccc1Cl,1% (inactive)
13,CC[C@@H](C)[C@@H]1CN([C@@H](C)CN2CCC[C@H]2CN2C(N)=NC[C@H]2C(C)C)C(=N)N1CCc1ccc(Cl)c(Cl)c1,0% (inactive)
14,CCN1/C(=C/c2ccc3ccc(C)cc3[n+]2CC)Sc2ccccc21,94% (active)
15,CCOC(=O)C1CCCN(Cc2nc(N)nc(Nc3ccc(C)cc3)n2)C1 (stereo not given),60% (active)
16,CCn1nc(NC(=O)c2ccco2)c2cc3ccc(C)cc3nc21,0% (inactive)
17,CSc1ccc(/C=C2\NC(=O)NC2=O)cc1,46% (active)
18,O=C(OCc1ccccc1F)c1ccc2c(c1)OCCO2,0% (inactive)
19,O=C(N[C@H]1C/C=C\C(c2ccc(F)cc2)N(Cc2ccccc2)C(=O)C1)OCC1c2ccccc2-c2ccccc21 (stereo not given in full),0% (inactive)
20,CCCCN(C(=O)c1ccc(C)o1)c1c(N)n(CCCC)c(=O)[nH]c1=O,0% (inactive)
21,CCc1ccc2oc(=O)cc(CN3CCCCC3C)c2c1 (stereo not given),0% (inactive)
22,CCOC(=O)c1cc(-c2nnc(-c3cc(OC)c(OC)c(OC)c3)o2)c(C)nc1C,1% (inactive)
23,CCc1nn(CCCN2CCN(c3cccc(Cl)c3)CC2)c(=O)n1CCOc1ccccc1,43% (active) and 0% (inactive)

row,Structure (SMILES),inhibition of aptamer binding
1,CCC1(C(=O)c2ccccc2)C(c2cccc([N+](=O)[O-])c2)C1(C(=O)OC)C(=O)OC (stereo not given),0% (inactive)
2,CCN1CCN(CC(=O)Nc2sc3c(c2C#N)CCC3)CC1,0% (inactive)
3,Cc1ccc(Nc2nc(N)nc(CN3CCN(Cc4ccccc4)CC3)n2)cc1Cl,1% (inactive)
4,CCOc1ccc(C(=O)NCCCN2CCCC2=O)cc1,2% (inactive)
5,Cc1cccc(N2C(=O)c3ccc(C(=O)Nc4cccc(C(=O)O)c4)cc3C2=O)c1,0% (inactive)
6,COC(=O)c1ccc(C)c(NC(=O)Cn2c(C)csc2=O)c1,0% (inactive)
7,CC(C)=C(NC(=O)c1ccco1)C(=O)NCCc1nc2ccccc2[nH]1,0% (inactive)
8,CCCc1nc2ccccc2c(=O)n1NC(=O)c1c(O)c2ccccc2[nH]c1=O,92% (active)
9,CS(=O)(=O)c1ccc(-c2nnn(CC(=O)Nc3ccc4c(c3)OCCO4)n2)cc1,0% (inactive)
10,COc1ccccc1NC(=O)COc1ccc(C(=O)OCC(=O)N(C(C)C)C(C)C)cc1OC,0% (inactive)
11,CCC(C)N1C(=O)S/C(=C/c2ccc(Sc3nc4ccccc4[nH]3)o2)C1=O (stereo not given),1% (inactive)
12,NC(=O)CC(NC(=O)Cc1cccc2ccccc12)c1ccc(NCc2cc(F)ccc2F)c([N+](=O)[O-])c1 (stereo not given),1% (inactive)
13,CN(CC(=O)Nc1ccc(C(N)=O)cc1)S(=O)(=O)c1ccc2c(c1)OCCO2,0% (inactive)
14,CN(CC(=O)O)C(=O)c1ccccc1,1% (inactive)
15,OC(COc1ccc2c(c1)CCC2)CN1CCN(c2cccc(Cl)c2)CC1 (stereo not given),0% (inactive)
16,C=CCNC(=O)CC12CC3CC(C1)CC(CC(=O)NCC=C)(C3)C2,1% (inactive)
17,CCOc1cc(NC(=S)NCc2ccco2)c(OCC)cc1NC(=O)c1ccco1,0% (inactive)
18,CCOc1cc2[nH]c(=S)n(Cc3ccc(C(=O)N4CCN(C)CC4)cc3)c(=O)c2cc1OCC,0% (inactive)
19,O=C(NCc1cccc(Cl)c1)C1CCN(c2nnc(N3CCCC3=O)s2)CC1,0% (inactive)
20,Cc1ccc(C(=O)OCC(=O)N2CC(C)CC(C)C2)cc1S(=O)(=O)N1CCCCC1 (stereo not given),2% (inactive)
21,Cc1cccc(N(C(=O)c2sc(C)nc2C)C(C(=O)NCC2CCCO2)c2ccccc2)c1 (stereo not given),1% (inactive)
22,COc1ccc(CN2C3CCCC2CC(NC(=O)c2cccc(F)c2)C3)cc1 (stereo not given),0% (inactive)
23,CCC(C)(C)N=C(NC#N)Nc1cccnc1,0% (inactive)

row,Structure (SMILES),inhibition of aptamer binding
1,CC(=O)c1c(C)[nH]c(C(=O)N2CCN(S(=O)(=O)c3ccc(F)c(F)c3)CC2)c1C,1% (inactive)
2,CC(C)CC(=O)Nc1ccc(Cc2ccncc2)cc1,0% (inactive)
3,OCCC1CN(Cc2ccc(Oc3ncccn3)cc2)CCN1CCc1ccccc1 (stereo not given),0% (inactive)
4,O=C(NNc1ncnc2c1cnn2-c1ccccc1)c1ccco1,97% (active)
5,O=C(c1noc2c1CCCC2)N1CCc2ccccc2C1,0% (inactive)
6,COc1cccc(OC)c1C(=O)Nc1ccc(Cc2ccncc2)cc1,55% (active)
7,CC(=O)C(C)n1cnc2scc(-c3ccc(C)cc3)c2c1=O (stereo not given),1% (inactive)
8,COc1ccccc1OCCNC(=O)c1cc([N+](=O)[O-])cc([N+](=O)[O-])c1,0% (inactive)
9,O=C(NCCCN1CCCCCC1)c1ccc(N2CCCC2=O)cc1,43% (active)
10,Cc1ccc2c(c1)C1CN(C)CCC1N2S(=O)(=O)c1ccc(Oc2ccc([N+](=O)[O-])cc2)cc1 (stereo not given),0% (inactive)
11,N/C(=N\OC(=O)CCC1CCCCC1)c1ccccn1,0% (inactive)
12,CCCc1nc2ccccc2c(C(=O)OCc2nnc(-c3cc(OC)c(OC)c(OC)c3)o2)c1CC,41% (active)
13,C1=C(CCNc2ncnc3c2cnn3-c2ccccc2)CCCC1,0% (inactive)
14,Cc1ccc(S(=O)(=O)NCCSC(C)(C)C)cc1,1% (inactive)
15,CC[N+](C)(CC)CCC[n+]1c(-c2ccccc2)c2cc(N)ccc2c2ccc(N)cc21,62% (active)
16,C=CCOc1ccc(/C=C2\SC(=S)N(CCC(=O)O)C2=O)cc1,0% (inactive)
17,O=S(=O)(c1ccc(OCC(O)CN2CCN(c3ccccc3Cl)CC2)cc1)N1CCOCC1 (stereo not given),0% (inactive)
18,Cc1ccc(CNC(=O)c2cc(-c3ccccc3C)n(CC3CC(c4cccc([N+](=O)[O-])c4)=NO3)n2)cc1 (stereo not given),0% (inactive)
19,C=CC1=C(C(=O)O)N2C(=O)[C@@H](NC(=O)/C(=N/OCC(=O)O)c3csc(N)n3)[C@H]2SC1,0% (inactive)
20,O=C(Oc1ccc2c(c1)CCC2)N1CCOCC1,0% (inactive)
21,CCn1c(CNC(=O)c2ccccc2)nnc1SCC(=O)N1CCN(c2ccccc2)CC1,0% (inactive)

# — PubChem BioAssay AID488847 (NMMLSC, 2010)
